# Experimental data: PubChem BioAssay (NCI)
# The panel holds about 83,000 compounds, 20% with a hit somewhere; the sample as a whole holds those more often.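 Single-dose data. Exposure time 48 hours. Values below 10 considered active.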 Unmarked numbers belong to inactive results. Calls of active or inactive are those of the source.
# What was measured:
# Assay in all cases: NCI-60 one-dose screen, 48 h (100 = growth as untreated, 0 = no growth, -100 = all killed)
# Conditions in all cases: 10 µM
# HCT-15 colon = tested on: HCT-15 colon
# SNB-75 CNS = tested on: SNB-75 CNS
# SNB-19 CNS = tested on: SNB-19 CNS
# U251 CNS = tested on: U251 CNS
# PC-3 prostate = tested on: PC-3 prostate
# SK-MEL-5 melanoma = tested on: SK-MEL-5 melanoma
# UACC-62 melanoma = tested on: UACC-62 melanoma
# LOX IMVI melanoma = tested on: LOX IMVI melanoma
# SK-MEL-28 melanoma = tested on: SK-MEL-28 melanoma
# SK-MEL-2 melanoma = tested on: SK-MEL-2 melanoma
# EKVX NSCLC = tested on: EKVX NSCLC
# SN12C renal = tested on: SN12C renal
# UO-31 renal = tested on: UO-31 renal
# TK-10 renal = tested on: TK-10 renal
# ACHN renal = tested on: ACHN renal
# CAKI-1 renal = tested on: CAKI-1 renal
# A498 renal = tested on: A498 renal
# MOLT-4 leukemia = tested on: MOLT-4 leukemia
# HT29 colon = tested on: HT29 colon
# CCRF-CEM leukemia = tested on: CCRF-CEM leukemia
SMILES,growth (HCT-15 colon),growth (SNB-75 CNS),growth (SNB-19 CNS),growth (U251 CNS),growth (PC-3 prostate),growth (SK-MEL-5 melanoma),growth (UACC-62 melanoma),growth (LOX IMVI melanoma),growth (SK-MEL-28 melanoma),growth (SK-MEL-2 melanoma),growth (EKVX NSCLC),growth (SN12C renal),growth (UO-31 renal),growth (TK-10 renal),growth (ACHN renal),growth (CAKI-1 renal),growth (A498 renal),growth (MOLT-4 leukemia),growth (HT29 colon),growth (CCRF-CEM leukemia)
COc1cc(-c2csc(NC(=O)Nc3ccc(Cl)c(C(F)(F)F)c3)n2)cc(OC)c1OC,10.5%,-7.01% (active),13.2%,-9.73% (active),-0.311% (active),-79.9% (active),1.56% (active),-19.2% (active),15.3%,-14.3% (active),2.12% (active),-11.3% (active),-1.04% (active),-4.34% (active),-8.21% (active),6.78% (active),-15.7% (active),2.65% (active),–,–
Cc1cccc(N=Cc2ccccc2O)c1C,108%,97.3%,90.5%,–,94.6%,103%,–,–,–,129%,93.7%,89.6%,105%,121%,110%,–,106%,98.1%,97.7%,101%
CC(=O)Nc1cc2c(cc1Cl)Cc1cc(Cl)ccc1-2,85.9%,64.1%,–,89.1%,86.1%,86.6%,–,89.7%,104%,103%,12%,–,65.4%,86.4%,88.2%,75.6%,–,103%,99.4%,–
O=C(Nc1ccc(OCc2nnc(-c3ccc(Cl)cc3)o2)c(F)c1)Nc1ccc(Cl)c(C(F)(F)F)c1,9.78% (active),20.4%,–,-2.02% (active),5.92% (active),-35.7% (active),–,3.22% (active),20.2%,-20.2% (active),–,–,–,15.5%,0.519% (active),–,-23.7% (active),-1.55% (active),-3.97% (active),4.05% (active)
Nc1ncc(-c2cnn(C3CCNCC3)c2)cc1-c1nc2ccccc2o1,12.4%,13.2%,35.8%,–,–,26.9%,-67.1% (active),-80.6% (active),-86.8% (active),22.1%,85.3%,14.1%,–,–,21.9%,68.3%,36.4%,-35.7% (active),-4.71% (active),-53.7% (active)
CS(=O)(=O)c1nccc(-c2c(-c3ccc(OCCc4ccccc4)cc3)nc3sccn23)n1,103%,89.1%,89.4%,–,93.9%,–,88%,92.6%,96.3%,–,94%,90.3%,90.6%,–,101%,90%,84.5%,88.9%,88.1%,92%
O=C1/C=C/[C@@H](O)[C@@H]2C[C@@H](O)C[C@H]2/C=C/CCC[C@H](CCc2ccc(NC(=S)Nc3ccc4c(c3)C(=O)OC43c4ccc(O)cc4Oc4cc(O)ccc43)cc2)O1,3.98% (active),48.9%,34.1%,20%,23.3%,-87.2% (active),16.3%,-51.4% (active),9.95% (active),-9.15% (active),12.7%,10.1%,11%,-21.2% (active),14.9%,22.2%,-29.7% (active),-8.92% (active),–,-2.59% (active)
C/C=C/CSC(C)(C)C(=O)NC,100%,92%,101%,104%,92.8%,101%,105%,97%,112%,109%,99.8%,106%,93.8%,103%,108%,–,103%,102%,–,98.5%
CCNCC(=O)Nc1ccc(C(=O)OCC)cc1,104%,86.6%,109%,–,98.3%,108%,–,95%,103%,102%,104%,98.6%,95%,86.2%,108%,–,86%,87.5%,90.7%,96.4%
CN(C)c1nc(N)c2nccnc2n1,120%,84.8%,104%,112%,104%,107%,98%,95.1%,118%,97.9%,98.3%,99.6%,–,104%,105%,84.7%,93%,98.1%,–,114%
Cc1cn(-c2cc(F)cc(NC(=O)c3ccc(C)c(Nc4nccc(-c5cccnc5)n4)c3)c2)cn1,74.9%,-20.8% (active),6.01% (active),–,68.6%,87.8%,–,17%,28.2%,64.4%,–,–,–,-36.3% (active),-22.3% (active),–,–,–,2.89% (active),45.6%
Cc1cc(NC(=O)c2ccc(C)c(Nc3nccc(-c4cccnc4)n3)c2)cc(-n2cnc(C)c2)c1,58.6%,-14% (active),66.6%,–,61.4%,65.7%,–,2.11% (active),41.5%,83.5%,-56.9% (active),27.5%,-55% (active),-20.5% (active),-13.7% (active),-80.2% (active),–,14.3%,-18.6% (active),38.1%
C=C/C(C)=C/C[C@]1(C)[C@H](C)[C@@H](OC(=O)CCC)[C@H](O)[C@@]23C(=C[C@H](OC)C[C@@H]12)[C@@H](OC(=O)CCC)O[C@H]3OC(C)=O,-67.4% (active),-84.1% (active),27.4%,–,–,-88% (active),-78.3% (active),-66.4% (active),-49.8% (active),-70.5% (active),-33.7% (active),-51.9% (active),-90.7% (active),-95.1% (active),-94.4% (active),0.0055% (active),–,-12.8% (active),-66.9% (active),–
COc1cc2cc(Oc3ccc(NC(=O)c4ccccc4)cc3)c(C)nc2cc1OC,94.3%,54.1%,98.6%,59.3%,75.4%,80.2%,95.9%,86.5%,92.9%,59.5%,89.8%,81%,81.4%,–,80.8%,85.3%,89%,89.9%,–,101%
O=c1cn[nH]c2ccc(Br)cc12,104%,96.2%,106%,–,95.4%,100%,–,97.2%,123%,103%,108%,105%,78.9%,95.4%,103%,–,–,86.5%,95.7%,96.1%
CCC(C)[C@H](NC(C)=O)C(=O)N[C@@H](CCCNC(=N)N)C(=O)N[C@@H](CCCCN)C(=O)N[C@@H](CC1CCC(O)CC1)C(=O)NC(C(=O)N[C@@H](CCSC)C(=O)N[C@@H](CCCNC(=N)N)C(=O)N[C@@]1(C)CCC/C=C\CCC[C@@](C)(C(=O)NC(C(=O)N[C@@H](CCC(=O)O)C(=O)N[C@@H](CC(C)C)C(=O)N[C@H](C(=O)N[C@@H](CCC(=O)O)C(N)=O)C(C)C)[C@@H](C)O)NC(=O)[C@H](CCC(N)=O)NC(=O)[C@H](CC(C)C)NC(=O)[C@H](CC(C)C)NC1=O)[C@@H](C)O (stereo not given in full),100%,107%,110%,98.9%,99.1%,102%,99.6%,109%,94.6%,100%,99.5%,93.2%,106%,96.4%,106%,99.4%,120%,97.3%,–,–
CC[N+](CC)=c1ccc2nc3c(cc(NCc4ccccc4)c4ccccc43)oc-2c1,-45.8% (active),–,-79.7% (active),-95% (active),-19% (active),-97.4% (active),-73% (active),-64.2% (active),–,-80.1% (active),-96.7% (active),-85.9% (active),–,-10.6% (active),-77.9% (active),-70.8% (active),44.8%,2.86% (active),-62.9% (active),–
CC(C)[N+]1(C)C2CC[C@@H]1CC(OC(=O)C(CO)c1ccccc1)C2 (stereo not given in full),107%,–,–,–,92.4%,95.6%,108%,94.5%,122%,–,105%,103%,90.7%,107%,105%,88.4%,92.4%,121%,106%,92.3%
